Experimental data from PubChem BioAssay (NCI).
The panel holds about 83,000 compounds, 20% with a hit somewhere; the sample as a whole holds those more often.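 Growth was measured after 48 h exposure to one concentration of compound in 96-well plates. Values under 10 count as active.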 A number with no mark means an inactive call. The source made the active and inactive calls.

How the values were obtained:
Assay in all cases: NCI-60 one-dose screen, 48 h (100 = growth as untreated, 0 = no growth, -100 = all killed)
Conditions in all cases: 10 µM unless noted
[1] = test system: HCT-15 colon
[2] = test system: HT29 colon
[3] = test system: SNB-75 CNS
[4] = test system: SNB-19 CNS
[5] = test system: U251 CNS
[6] = test system: PC-3 prostate
[7] = test system: SK-MEL-5 melanoma
[8] = test system: UACC-62 melanoma
[9] = test system: LOX IMVI melanoma
[10] = test system: SK-MEL-28 melanoma

Structure (SMILES): CCN1CCC[C@H]1c1cc(O)c2c(c1OC)C[C@H]1C[C@H]3[C@H](N)C(=O)C(C(N)=O)=C(O)[C@@]3(O)C(=O)C1=C2O
- growth [1]: 1.67% (active)
- growth [2]: -4.51% (active)
- growth [3]: -4.69% (active)
- growth [4]: -0.511% (active)
- growth [5]: -8.89% (active)
- growth [6]: 3.27% (active)
- growth [7]: -46% (active)
- growth [8]: -19% (active)
- growth [9]: -45.2% (active)
- growth [10]: -10.6% (active)

Structure (SMILES): CC(C)Cc1cc(CNC(=O)C2[C@H]3CN(C(=O)c4ccccc4)C[C@@H]23)nn1-c1ccccc1 (stereo not given in full)
- growth [1]: 99.3%
- growth [2]: 66.5%
- growth [3]: 105%
- growth [4]: 107%
- growth [5]: 90.1%
- growth [6]: 90.8%
- growth [7]: 99%
- growth [8]: 88.2%
- growth [9]: 91.9%
- growth [10]: 93.5%

Structure (SMILES): COC(=O)c1ccc(NC(=O)CSc2nc(-c3ccc(F)cc3)nc3ccccc23)cc1
- growth [1]: 89.3%
- growth [2]: 91.3%
- growth [3]: 79.4%
- growth [4]: 80.2%
- growth [5]: 63.1%
- growth [6]: 75.6%
- growth [7]: 74.3%
- growth [8]: 93.4%
- growth [9]: 64.8%
- growth [10]: 94.7%

Structure (SMILES): COc1ccc2c(c1)Oc1nc(N)c(C#N)c(N)c1C2Sc1ccc(SC)cc1 (stereo not given)
- growth [1]: -10.9% (active)
- growth [2]: 17.2%
- growth [3]: 34.2%
- growth [4]: 58.2%
- growth [5]: 13.9%
- growth [6]: 35.9%
- growth [7]: 40.8%
- growth [8]: 50.7%
- growth [9]: -39.2% (active)
- growth [10]: 32.7%

Structure (SMILES): COc1ccc(/C=C(/C(=O)N2CCN(Cc3ccccc3)CC2)c2cc(OC)c(OC)c(OC)c2)cc1O
- growth [1]: 59.7%
- growth [2]: 95.4%
- growth [3]: 49.2%
- growth [4]: 64.8%
- growth [5]: 66.1%
- growth [6]: 34.8%
- growth [7]: 33.3%
- growth [8]: 45%
- growth [9]: 60.2%
- growth [10]: 76.5%

Structure (SMILES): O=C(O)c1ccc(-n2cc(/C=N/Nc3ccc(Cl)cc3Cl)c(-c3ccccc3)n2)cc1
- growth [1]: 72%
- growth [2]: 94.9%
- growth [3]: 88.4%
- growth [4]: 101%
- growth [5]: 90.5%
- growth [6]: 80.7%
- growth [7]: 87.1%
- growth [8]: 96.2%
- growth [9]: 91.9%
- growth [10]: 103%

Structure (SMILES): Cc1cc(Nc2nc(SCc3ccc(C(=O)Nc4ccc(F)cc4N)cc3)nn3cccc23)n[nH]1
- growth [1]: 22.6%
- growth [2]: 4.22% (active)
- growth [3]: 29.2%
- growth [4]: 43.8%
- growth [5]: 25%
- growth [6]: 28%
- growth [7]: 7.54% (active)
- growth [8]: 24.2%
- growth [9]: 30.1%
- growth [10]: 68.7%

Structure (SMILES): O=C(CCc1nnco1)c1nc2ccc([N+](=O)[O-])cc2[nH]1
- growth [1]: 105%
- growth [2]: 103%
- growth [3]: 104%
- growth [4]: 108%
- growth [5]: 107%
- growth [6]: 96.1%
- growth [7]: 109%
- growth [8]: 96.7%
- growth [9]: 93.2%
- growth [10]: 111%

Structure (SMILES): CCOC(=O)c1c(C)nc2c(c1N)/C(=C/c1ccccn1)C(=O)N2Cc1ccccc1
- growth [1]: -58.9% (active)
- growth [2]: -18.6% (active)
- growth [3]: 68.6%
- growth [4]: 0.719% (active)
- growth [5]: -87.4% (active)
- growth [6]: 2.04% (active)
- growth [7]: 41.2%
- growth [8]: 4.68% (active)
- growth [9]: -88.4% (active)
- growth [10]: -2.42% (active)

Structure (SMILES): CC1CCCN(CCCCCOc2ccc3oc4ccccc4c(=O)c3c2)C1 (stereo not given)
- growth [1]: 26.4%
- growth [2]: 8.93% (active)
- growth [3]: 75.8%
- growth [4]: 83.6%
- growth [5]: 62.7%
- growth [6]: 73.7%
- growth [7]: -59.2% (active)
- growth [8]: -26.5% (active)
- growth [9]: 33.2%
- growth [10]: 45%

Structure (SMILES): Cc1ccc(C2=N[C@H]3CCC[C@@H]3N(c3ccccc3)C(C(Cl)Cl)=N2)cc1
- growth [1]: 99%
- growth [2]: 89.7%
- growth [3]: 77%
- growth [4]: 113%
- growth [5]: 112%
- growth [6]: 101%
- growth [7]: 104%
- growth [8]: 105%
- growth [9]: 87.9%
- growth [10]: 101%

Structure (SMILES): C=C(C)[C@@H]1CC[C@]2(C(=O)OCCOCCOCC[P+](c3ccccc3)(c3ccccc3)c3ccccc3)CC[C@]3(C)[C@H](CC[C@@H]4[C@@]5(C)CC[C@H](OC(=O)C(Cl)Cl)C(C)(C)[C@@H]5CC[C@]43C)[C@@H]12
- growth [1]: 11.1%
- growth [2]: 5.74% (active)
- growth [3]: 8.83% (active)
- growth [4]: 17.6%
- growth [5]: -5.68% (active)
- growth [6]: -23.4% (active)
- growth [7]: -99.1% (active)
- growth [8]: -39.3% (active)
- growth [9]: -91.3% (active)
- growth [10]: -43.9% (active)

Structure (SMILES): COC(=O)c1nc(-c2ccccc2)oc1S(=O)(=O)n1nc(C)cc1N
- growth [1]: 46.9%
- growth [2]: 17.5%
- growth [3]: 82.3%
- growth [4]: 96.6%
- growth [5]: 101%
- growth [6]: 104%
- growth [7]: 92.3%
- growth [8]: 89.4%
- growth [9]: 76.8%
- growth [10]: 87.4%

Structure (SMILES): C(=C\c1cn(-c2ccccc2)nc1-c1ccccc1)/c1nnc(-c2c[nH]c3ccccc23)o1
- growth [1]: 69%
- growth [2]: 39.7%
- growth [3]: 17.6%
- growth [4]: 60.5%
- growth [5]: 20.9%
- growth [6]: 26%
- growth [7]: 59.4%
- growth [8]: 95.4%
- growth [9]: 47.6%
- growth [10]: 53.2%

Structure (SMILES): CC1CCCN(CCCCCOc2ccc3oc4ccc(Cl)cc4c(=O)c3c2)C1 (stereo not given)
- growth [1]: 2.05% (active)
- growth [2]: 4.5% (active)
- growth [3]: 82.5%
- growth [4]: 86.4%
- growth [5]: 68.2%
- growth [6]: 79.8%
- growth [7]: -14.3% (active)
- growth [8]: -43.1% (active)
- growth [9]: 10.9%
- growth [10]: 79.9%

Structure (SMILES): O=S(=O)(Nc1nccs1)c1ccc(Nc2nc(-c3ccncc3)cs2)cc1
- growth [1]: 103%
- growth [2]: 120%
- growth [3]: 84.7%
- growth [4]: 101%
- growth [5]: 95.2%
- growth [6]: 96.8%
- growth [7]: 107%
- growth [8]: 94.7%
- growth [9]: 95.8%
- growth [10]: 109%

Structure (SMILES): O=C1Nc2ccc(Br)cc2/C1=N\N=C/c1cn(Cc2ccccc2)c2ccccc12
- growth [1]: 103%
- growth [2]: 91%
- growth [3]: 84.7%
- growth [4]: 98%
- growth [5]: 94.6%
- growth [6]: 75.1%
- growth [7]: 97.2%
- growth [8]: 79.4%
- growth [9]: 98.1%
- growth [10]: 105%

Structure (SMILES): CCc1n(Cc2ccc3ccccc3c2)c2ccccc2[n+]1Cc1ccc2ccccc2c1
- growth [1]: 101%
- growth [2]: 25.3%
- growth [3]: 59%
- growth [4]: 45.3%
- growth [5]: 34.4%
- growth [6]: 52.9%
- growth [7]: 38.8%
- growth [8]: 50.6%
- growth [9]: 63.7%
- growth [10]: 69.8%

Structure (SMILES): COc1ccc(/C(=N\O)c2cc(C)c(OC)c(C)c2)cc1O
- growth [1]: 16.3%
- growth [2]: -8.4% (active)
- growth [3]: 38.4%
- growth [4]: 29.8%
- growth [5]: 22.1%
- growth [6]: 37.6%
- growth [7]: -7.18% (active)
- growth [8]: 35.3%
- growth [9]: 24.2%
- growth [10]: 55.4%

Structure (SMILES): CC(=O)c1ccc(NC(=O)CSc2nnc(-c3cc(-c4ccc(C)cc4)nc4ccccc34)o2)cc1
- growth [1]: 56.7%
- growth [2]: 68.2%
- growth [3]: 62.1%
- growth [4]: 43.2%
- growth [5]: -59.8% (active)
- growth [6]: 53.4%
- growth [7]: 68.7%
- growth [8]: 90.7%
- growth [9]: 31.9%
- growth [10]: 99.3%

Structure (SMILES): C=C1C(=O)O[C@H]2[C@H]1CC/C(COC(=O)CCCCCCCCC(=O)OC/C1=C/CC[C@@]3(C)O[C@H]3[C@H]3OC(=O)C(=C)[C@@H]3CC1)=C\CC[C@@]1(C)O[C@@H]21
- growth [1]: -31.6% (active)
- growth [2]: -27.5% (active)
- growth [3]: 58.4%
- growth [4]: 43.8%
- growth [5]: 12.1%
- growth [6]: -6.62% (active)
- growth [7]: -32.6% (active)
- growth [8]: -18.8% (active)
- growth [9]: -84.7% (active)
- growth [10]: -12.8% (active)

Structure (SMILES): CCC[S@@](=O)c1ccc2nc(NC(=O)OC)[nH]c2c1
- growth [1]: 68.3%
- growth [2]: 62.5%
- growth [3]: 82.6%
- growth [4]: 87.6%
- growth [5]: 82.2%
- growth [6]: 78.4%
- growth [7]: 83.3%
- growth [8]: 72.7%
- growth [9]: 90.2%
- growth [10]: 89.3%

Structure (SMILES): [2H]c1nc(Nc2ncc3cc(C(=O)N(C)C)n(C4CCCC4)c3n2)c([2H])c([2H])c1N1C([2H])([2H])C([2H])([2H])NC([2H])([2H])C1([2H])[2H]
- growth [1]: 79.9%
- growth [2]: 27.6%
- growth [3]: 69.7%
- growth [4]: 61.5%
- growth [5]: 56.1%
- growth [6]: 54.6%
- growth [7]: 72.3%
- growth [8]: 64.6%
- growth [9]: 40.2%
- growth [10]: 84.2%

Structure (SMILES): O=C1CC(c2ccc(O)c(O)c2)Oc2cc(O)c([C@@H]3O[C@H](CO)[C@@H](O)[C@H](O)[C@H]3O)c(O)c21 (stereo not given in full)
- growth [1]: 102%
- growth [2]: 103%
- growth [3]: 102%
- growth [4]: 102%
- growth [5]: 98.1%
- growth [6]: 97.3%
- growth [7]: 103%
- growth [8]: 105%
- growth [9]: 104%
- growth [10]: 107%

Structure (SMILES): O=C1NCc2ccc3c(-c4cccc(Cl)c4)c[nH]c3c21
- growth [1]: 27.2%
- growth [2]: 7.64% (active)
- growth [3]: 13.2%
- growth [4]: 28.6%
- growth [5]: 16.3%
- growth [6]: 17.2%
- growth [7]: 31.2%
- growth [8]: 27%
- growth [9]: 35%
- growth [10]: 62.2%

Structure (SMILES): NC(=O)CN1C(=O)c2ccccc2C1=O
- growth [1]: 100%
- growth [2]: 102%
- growth [3]: 86.4%
- growth [4]: 98.4%
- growth [5]: 103%
- growth [6]: 99.5%
- growth [7]: 99.2%
- growth [8]: 95.7%
- growth [9]: 103%
- growth [10]: 106%
